Four molecules from PubChem BioAssay (NCATS) can be followed below.

A short description of assay [1]: KB-8-5-11 Cancer Cell Toxicity qHTS against the NCATS CANVASS Library (AID 1347364). Note: nearly all actives have a fitted effect of over 75% in size. Particulars: KB-8-5-11 MDR cells viability, CellTiter-Glo, 72 h; series mostly up to 46.1 µM. In short, it runs like this:
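Natural products were titrated in 11 points onto KB-8-5-11 cells, 500 per well, and cytotoxicity was scored from CellTiter-Glo luminescence after 72 hr culture.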
A general note: qHTS replaces the single test concentration by a dilution series.

A short description of assay [2]: KB-3-1 Cancer Cell Toxicity qHTS against the NCATS CANVASS Library (AID 1347366). Note: nearly all actives have a fitted effect of over 75% in size. Particulars: KB-3-1 viability, CellTiter-Glo luminescence, 72 h; series mostly up to 46.1 µM. In short, it runs like this:
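Cytotoxicity toward KB-3-1 cells (500/well, DMEM + 10% FBS) was scored by CellTiter-Glo luminescence following 72 hr exposure at 37C, with bortezomib titrated as control.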

Assay [3] in a line: qHTS for ATAD5 Agonist screened against the NCATS CANVASS Library (AID 1347367).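 Note: luciferase reporter driven by ATAD5 which rises upon DNA damage.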 The conditions noted are these: HEK293T ATAD5-luciferase reporter, luminescence, 16 h; series mostly up to 46.1 µM. An outline of the steps:
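Genotoxicity was scored as increased ATAD5-luciferase luminescence in HEK293T after 16hr of exposure, with cell viability measured by fluorescence beforehand in the same well.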

A short description of assay [4]: MCF7 Cancer Cell Toxicity qHTS against the NCATS CANVASS Library (AID 1347369). Particulars: MCF7 viability, ATP luminescence (CellTiter-Glo), 72 h; series mostly up to 46 µM. In short, it runs like this: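 This 72 hr qHTS scored MCF7 viability by CellTiterGlo luminescence, with 500 cells/well; bortezomib titration ran as control.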

Assay [5] deals with Nuclear receptor subfamily 1 group I member 3 (Homo sapiens) (UniProt Q14994). Kind of assay: qHTS for Constitutive Androstane Receptor (CAR) Antagonist screened against the NCATS CANVASS Library (AID 1347372).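 Note: cells stimulated with 50 nM CITCO agonist so inhibition reflects antagonism.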 Particulars: HepG2-hCAR-CYP2B6 luciferase, CITCO-stimulated antagonist mode; series mostly up to 46.1 µM. An outline of the steps: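 HepG2 cells stably carrying hCAR and CYP2B6-2.2kb luciferase reporter, 2500 cells/well, compound with 50 nM CITCO agonist for 24hr at 37C. ONE-Glo luminescence measured CAR activity; CellTiter-Fluor read viability.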

For assay [6] the target is unchanged. Kind of assay: qHTS for Constitutive Androstane Receptor (CAR) Agonist screened against the NCATS CANVASS Library (AID 1347373).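 Note: every well also contained 1.5 µM PK11195 alongside the test compound.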 Note: potency is the fitted concentration of half-maximal effect. The conditions noted are these: HepG2-hCAR-CYP2B6 luciferase reporter, ONE-Glo luminescence; series mostly up to 46.1 µM. An outline of the steps: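 CAR agonism is scored as CYP2B6-promoter luciferase induction in a double-stable transfected HepG2 line, where 1.5uM PK11195 is included in each well. Compounds were tested over a 24hr exposure.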

Assay [7] in a line: SDT Cancer Cell Toxicity qHTS against the NCATS CANVASS Library (AID 1347365).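 Note: SDT canine glioma cells 500 per well in 1536 well plates; nearly all actives have a fitted effect of over 60% in size.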 Particulars: SDT dog glioma viability, ATP luminescence, 72 h; series mostly up to 46.1 µM. In short, it runs like this:
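Dispense 500 SDT cells per well; pin-transfer compounds; incubate 72 hr at 37C, 5% CO2, 95% RH; add CellTiterGlo and read luminescence.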

Assay [8] in a line: G06 Cancer Cell Toxicity qHTS against the NCATS CANVASS Library (AID 1347368). Note: nearly all actives have a fitted effect of over 60% in size. Particulars: G06 dog glioma cells, viability ATP luminescence, 72 h; series mostly up to 91.4 µM. From the text:
Natural products and their derivatives continue to be wellsprings of nascent therapeutic potential. However, many laboratories have limited resources for biological evaluation, leaving their previously isolated or synthesized compounds largely or completely untested. To address this issue, the Canvass library of natural products was assembled (https://tripod.nih.gov/canvass), in collaboration with academic and industry researchers, for quantitative high-throughput screening (qHTS) across a diverse set of cell-based and biochemical assays. The pure (>85% purity by liquid chromatography/mass spectrometry [LC/MS]) Canvass library of 346 natural products were submitted by 45 academic laboratories and companies around the world. We collected pure natural products to circumvent deconvolution and structure elucidation due to time and resource limitations. The library was formatted into 1536-well plates and evaluated in 50 qHTS (in an 11-pnt concentration series) bioassays with broad scope of disease-relevant mechanisms. The resulting data set from 50 different assays was then systematically analyzed to identify overall trends and specific natural products with interesting biological activities. Reported herein are the results of each individual qHTS and their corresponding assay protocol. This assay uses ATP (luminescence) content to measure the cytotoxiciy of compounds on G06 dog glioma cancer cell line. National Center for Advancing Translational Sciences (NCATS), Rockville, MD National Institute of Health (NIH), Bethesda, Maryland
Cancer Cell Toxicity qHTS protocol: for cell lines G06, J3T, and SDT. 1. In a 1536 well, tissue culture treated white solid bottom plates (Corning 7494), 5 uL of G06 cell solution (final concentration of 500 cells / well) was dispensed using the Multidrop Combi dispenser (Thermo Fisher Scientific) into columns 2, 3, 5-48. 2. […] Luminescence signal was acquired via the ViewLux plate reader (PerkinElmer) using a clear emission filter, 2 sec exposure, and 1x binning settings.

Assay [9] can be described thus: qHTS for ATAD5 Antagonist screened against the NCATS CANVASS Library (AID 1347370).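 Note: HEK293T cells carrying an ATAD5 luciferase reporter co-treated with 10 µM 5-fluorouridine; nearly all actives have a fitted effect of over 65% in size.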 Particulars: HEK293T-ATAD5-luc, 5-FUrd stimulated, luminescence, 16 h; series mostly up to 46.1 µM. In short, it runs like this:
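HEK293T cells with a stably integrated ATAD5-controlled luciferase reporter were exposed to compounds (11-pt) alongside 10 uM 5-fluorouridine as ATAD5 stabilizer for 16hr at 37C. Viability was read by CellTiter-Fluor fluorescence, then ATAD5 by luminescence.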

Assay [10] can be described thus: J3T Cancer Cell Toxicity qHTS against the NCATS CANVASS Library (AID 1347371). The conditions noted are these: J3T dog glioma viability, ATP luminescence, 72 h; series mostly up to 91.4 µM. In short, it runs like this: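 Viability of the J3T glioma line from dog is scored by ATP luminescence after a 72 hr incubation with natural products.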

Results filed as inconclusive are left out. Activity calls are given as the source filed them. Calls come from the whole dose curve; as a rule, active = well fitted curve in the direction sought with a large enough effect; inconclusive = small, poorly fitted or top-dose-only effect, or another doubt; inactive = no such curve, though single readings can be large; an effect the other way counts as inactive or inconclusive.

Sequence of Nuclear receptor subfamily 1 group I member 3 (Homo sapiens) (Q14994 whole entry, looked up): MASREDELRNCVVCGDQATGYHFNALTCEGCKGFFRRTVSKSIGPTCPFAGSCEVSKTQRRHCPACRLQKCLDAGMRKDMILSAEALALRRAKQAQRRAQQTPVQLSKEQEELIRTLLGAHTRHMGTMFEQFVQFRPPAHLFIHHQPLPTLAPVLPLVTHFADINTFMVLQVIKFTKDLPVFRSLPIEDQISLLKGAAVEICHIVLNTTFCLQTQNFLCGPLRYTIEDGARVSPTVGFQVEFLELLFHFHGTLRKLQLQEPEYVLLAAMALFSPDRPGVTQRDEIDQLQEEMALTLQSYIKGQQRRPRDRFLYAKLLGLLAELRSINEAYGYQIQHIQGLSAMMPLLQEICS

On to `CC(=O)O[C@H]1C[C@@]2(C)[C@@H](CC[C@H]3[C@@]4(C)C=CC(=O)[C@@H](C)[C@@H]4[C@H](OC(C)=O)C(=O)[C@@]32C)/C1=C(\CCC=C(C)C)C(=O)O`, for which the molecule was called inactive in [1], in [2], in assay [3], in [4] and in assay [5]. In assay [6], the Potency result is “inactive”.
Regarding `CC(C)c1ccc2c(c1)CCC1[C@](C)(C(=O)O)CCC[C@]21C` (some centres undefined), the molecule was called inactive in [1], in [7], in assay [2], in assay [3], in assay [8] and in [4]. For the same molecule, the outcome in [9], in [10] and in assay [5] was inactive.
`O=C(/C=C/C=C/c1ccc2c(c1)OCO2)N1CCCCC1`: the molecule was classed as inactive in [7], in [2], in [3], in assay [8], in assay [4] and in assay [9]. For the same molecule, the molecule was classed as inactive in assay [10] and in assay [5]. Moreover, the Potency in [6] was 4.14 µM (active).
In the case of `C/C(=C\CC/C(C)=C/CC[C@]1(C)CCc2cc(O)cc(C)c2O1)CC/C=C(\C)C(=O)O`, the outcome in assay [1], in assay [7], in assay [2], in assay [3], in assay [8] and in assay [4] was inactive. The molecule was called inactive in assay [9], in assay [10] and in assay [5]. Further, the Potency result in assay [6] is “inactive”.
